A selection: hits, their analogues and other compounds. The true share with any hit is near 2.5%.
ASK1 primary – inhibitors of human ASK1 kinase | Q99683 | AlphaScreen MKK6 phosphorylation by ASK1, luminescence | inhibition, % at 7.44 µM | hit rate 0.99% among 22,000 | AID 1159602; in the data active = inhibition above about 35%;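 note: 0% = median of compound wells and 100% = no enzyme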
Target sequence (Q99683 whole entry, looked up): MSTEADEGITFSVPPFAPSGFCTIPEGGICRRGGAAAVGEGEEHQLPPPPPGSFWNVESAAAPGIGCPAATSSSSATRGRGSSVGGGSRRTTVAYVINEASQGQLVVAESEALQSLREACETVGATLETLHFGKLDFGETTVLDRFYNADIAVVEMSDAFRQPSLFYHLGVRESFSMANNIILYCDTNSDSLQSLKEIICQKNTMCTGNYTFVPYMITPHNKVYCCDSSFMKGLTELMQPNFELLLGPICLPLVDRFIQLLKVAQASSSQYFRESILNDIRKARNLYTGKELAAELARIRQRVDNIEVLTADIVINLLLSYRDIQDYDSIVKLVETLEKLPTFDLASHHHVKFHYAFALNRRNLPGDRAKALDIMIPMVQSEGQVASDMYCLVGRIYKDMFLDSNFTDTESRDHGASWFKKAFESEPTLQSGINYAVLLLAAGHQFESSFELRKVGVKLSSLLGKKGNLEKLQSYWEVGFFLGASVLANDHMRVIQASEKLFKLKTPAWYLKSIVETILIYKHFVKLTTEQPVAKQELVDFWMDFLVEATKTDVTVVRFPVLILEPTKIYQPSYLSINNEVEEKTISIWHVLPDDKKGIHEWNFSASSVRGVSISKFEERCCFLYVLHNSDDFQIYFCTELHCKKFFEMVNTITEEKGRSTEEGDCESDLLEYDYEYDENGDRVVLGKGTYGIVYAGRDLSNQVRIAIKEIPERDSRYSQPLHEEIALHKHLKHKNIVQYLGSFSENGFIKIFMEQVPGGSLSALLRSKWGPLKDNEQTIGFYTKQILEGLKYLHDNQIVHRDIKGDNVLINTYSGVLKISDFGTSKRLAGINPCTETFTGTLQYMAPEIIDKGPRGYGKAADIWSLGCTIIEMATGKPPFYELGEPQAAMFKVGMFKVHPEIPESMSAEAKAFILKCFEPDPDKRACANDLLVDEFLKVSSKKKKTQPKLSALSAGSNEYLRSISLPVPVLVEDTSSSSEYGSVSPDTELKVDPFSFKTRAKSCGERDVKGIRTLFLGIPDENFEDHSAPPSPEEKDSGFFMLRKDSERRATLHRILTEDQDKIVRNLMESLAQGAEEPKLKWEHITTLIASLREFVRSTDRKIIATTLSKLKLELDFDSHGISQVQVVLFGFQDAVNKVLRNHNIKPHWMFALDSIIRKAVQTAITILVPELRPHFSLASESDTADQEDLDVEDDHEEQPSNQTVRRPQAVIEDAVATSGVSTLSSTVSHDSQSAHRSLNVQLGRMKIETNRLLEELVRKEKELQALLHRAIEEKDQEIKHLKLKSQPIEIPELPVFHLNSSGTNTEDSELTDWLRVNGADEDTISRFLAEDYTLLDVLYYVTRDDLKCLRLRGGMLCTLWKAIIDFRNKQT
ULK1 primary – blocks human autophagy kinase ULK1; O75385; AlphaScreen Atg13 phosphorylation by ULK1, luminescence; inhibition, % at 5.96 µM; hit rate 1.9% among 30,000; in the data active = inhibition above about 43%;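 note: 0% = median of compound wells and 100% = no enzyme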
Active calls of the source: *; ! = not active in a repeat.

CNC(=O)c1ccccc1Nc1nc(Nc2ccc(-n3cnc(N4CCOCC4)n3)cc2)ncc1Cl was read as ASK1 primary -27 and ULK1 primary 36.
COc1cc(N2CCOCC2)ccc1Nc1cc(Nc2ccccc2C(N)=O)c(C(F)F)cn1 was read as ASK1 primary -31 and ULK1 primary 83*.
CCC(NC(C)C)C(O)c1ccc(O)c(O)c1 (stereo not given) was read as ULK1 primary 8.
For Oc1ccc(CCNc2nc(Nc3ccncc3)nc3nc[nH]c23)cc1 the results were ASK1 primary -71 and ULK1 primary 51*.
Screening OC1CCC(Nc2nc(Nc3ccccc3)c3ncn(-c4ccsc4)c3n2)CC1 (stereo not given) returned ASK1 primary 9 and ULK1 primary 23.
`CCOC(=O)c1c(-c2cnn(C)c2)ccc2cnc(Nc3ccc(-n4cnc(N5CCOCC5)n4)cc3)nc12` gave ASK1 primary -8 and ULK1 primary 60*.
For Oc1ccc(CCNc2nc(Nc3ccc4ncccc4c3)nc3nc[nH]c23)cc1 the results were ASK1 primary -29 and ULK1 primary 60*.
`CC(C)N1CCN(c2ncn(-c3ccc(Nc4ncc5ccc(-c6cnn(C)c6)c(Cl)c5n4)cc3)n2)CC1` gave ASK1 primary -16 and ULK1 primary 91*.
For COc1cc(NC(=O)c2cccc(-n3nc(Cl)c4cc(Nc5ccccc5F)ccc43)c2)cc(OC)c1OC the results were ASK1 primary -13 and ULK1 primary -21.
`CC(C)(O)c1ccccc1CC[C@@H](SCC1(CC(=O)O)CC1)c1cccc(/C=C/c2ccc3ccc(Cl)cc3n2)c1` gave ULK1 primary 43*.
Screening NC(=O)c1ccccc1Nc1cc(NC(=O)Cc2ccc(F)cc2)ncc1C(F)(F)F returned ASK1 primary 10 and ULK1 primary 31.
COc1ccc(-c2ncc(C)c(NCCO)n2)cn1 was read as ASK1 primary -6 and ULK1 primary -2.
`NC(=O)c1ccccc1Nc1cc(Nc2ccc(-n3cnc(N4CCOCC4)n3)cc2)ncc1C(F)F` gave ASK1 primary -21 and ULK1 primary 51*.
Screening CC(=O)Nc1ccc(Nc2cc(Nc3cccc(N(C)C)c3)ncn2)cc1 returned ASK1 primary -7 and ULK1 primary 2.
CC(Cc1cccs1)Nc1nccc(Nc2ccncn2)n1 (stereo not given) was read as ASK1 primary 5 and ULK1 primary 31.
For COc1cc(N2CCOCC2)ccc1Nc1cc(NC(C)(C)c2ccccc2)c(C(F)(F)F)cn1 the results were ASK1 primary -13 and ULK1 primary 22.
Screening CNC(=O)c1ccc2cnc(Nc3ccc(-n4cnc(N5CCOCC5)n4)cc3)nc2c1 returned ASK1 primary -45 and ULK1 primary 50*.
Screening CC(C)N1CCC(NC(=O)c2cccc(-n3cc(NC(=O)Nc4ccccc4Cl)cn3)c2)CC1 returned ASK1 primary 5 and ULK1 primary 6.
Screening CCCNC(=O)c1ccc(-c2ccc(N3CCN(C)CC3)cc2)s1 returned ASK1 primary -14 and ULK1 primary 3.
`Cc1c(-c2cnn(C)c2)ccc2cnc(Nc3ccc(-n4cnc(N5CCOCC5)n4)cc3)nc12` gave ASK1 primary -66 and ULK1 primary 60*.
Screening CCN(CC)C(=O)C1CCCN(c2cccc(C(=O)NCCN3CCOCC3)n2)C1 (stereo not given) returned ASK1 primary -10 and ULK1 primary 1.
For Cc1cccc(NS(=O)(=O)c2ccc3c(c2)OCCCO3)c1 the results were ULK1 primary -2.
For Nc1n[nH]c2c(Br)cc(NC(=O)C(O)c3ccc(Br)cc3)cc12 (stereo not given) the results were ASK1 primary -23 and ULK1 primary 26.
`FC(F)(F)c1ccc(Cn2cnc3c(NCc4cccc(C(F)(F)F)c4)nc(Nc4ccccc4)nc32)cc1` gave ASK1 primary 15 and ULK1 primary 0.
FC(F)(F)c1ccc(Cn2cnc3c(NC4CC4)nc(Nc4ccc(N5CCOCC5)cc4)nc32)cc1 was read as ASK1 primary 21 and ULK1 primary -11.
For CC(C)n1cnc2c(Nc3ccc4c(c3)OCO4)nc(NC3CCC(O)CC3)nc21 (stereo not given) the results were ASK1 primary 10 and ULK1 primary 35.
For c1ccc(CNc2ncnc3nc(N4CCN(Cc5ccc6c(c5)OCO6)CC4)[nH]c23)cc1 the results were ASK1 primary 0 and ULK1 primary -13.
O=C(c1cc(O)c(O)c(O)c1)c1ccc(O)c(O)c1O was read as ULK1 primary 83*.
`CNC(=O)c1ccccc1Nc1cc(Nc2ccc(N3CCOCC3)cc2OC)ncc1C` gave ASK1 primary -3 and ULK1 primary 18.
CC(C)n1cnc2c(Nc3ccc(N4CCOCC4)cc3)nc(NCc3cccnc3)nc21 was read as ASK1 primary 10 and ULK1 primary 47*.
For O=C([C@H](O)c1ccccc1Cl)N1CCCN(S(=O)(=O)c2cccc3cnccc23)CC1 the results were ASK1 primary 13 and ULK1 primary 19.
For COc1ccc2c(c1)CC(c1nc3ccccc3c(=O)[nH]1)CO2 (stereo not given) the results were ASK1 primary 12 and ULK1 primary 2.
CNC(=O)c1ccccc1Nc1cc(Nc2ccc(N3CCOCC3)cc2)ncc1C(F)(F)F was read as ASK1 primary 1 and ULK1 primary 90*.
COc1cc(NC(=O)c2cnc(Nc3ccc4ncccc4c3)s2)cc(OC)c1OC was read as ASK1 primary 5 and ULK1 primary -6.
`Cc1ncn(-c2ccc(Nc3ncc4cccc(-c5cnc6ccccc6c5)c4n3)cc2)n1` gave ASK1 primary -8 and ULK1 primary 10.
Screening O=C1CCCN1CCCNc1nc(-c2csc3ccccc23)nc2c1ncn2C1CCCCC1 returned ASK1 primary -7 and ULK1 primary -80.
CN(C)CCOc1cc(-c2cn[nH]c2)c(F)cc1NC(=O)[C@H](N)Cc1ccc(C(F)(F)F)cc1 was read as ASK1 primary 2 and ULK1 primary -12.
Screening COc1ccc2c(c1)CC(C(=O)Nc1ccc(-c3cn[nH]c3)cc1OCCO)CO2 (stereo not given) returned ASK1 primary 17 and ULK1 primary 6.
Screening Cc1nn(C)c(C)c1-c1nccc(NCc2cccnc2)n1 returned ASK1 primary -16 and ULK1 primary -3.
`COc1ccc(NC(=O)C(=O)NNC(=O)c2ccco2)cc1` gave ULK1 primary -11.
For CCCNc1nc(Nc2ccc3ncccc3c2)nc2nc[nH]c12 the results were ASK1 primary -27 and ULK1 primary 49*.
Screening COc1ccc(-c2ncc(C)c(Nc3ccc(N4CCOCC4)cc3)n2)cc1 returned ASK1 primary 9 and ULK1 primary 4.
Screening c1cc(-c2cncc(N3CCOCC3)c2)nc(Nc2ccc(-n3cncn3)cc2)n1 returned ASK1 primary 17 and ULK1 primary 11.
For Cn1ncc2cc(Nc3ncc4ccc(-c5cn[nH]c5)cc4n3)ccc21 the results were ASK1 primary 27 and ULK1 primary 75*.
`c1ccc(N2CCN(c3nc(NCCN4CCOCC4)c4ncn(-c5ccsc5)c4n3)CC2)nc1` gave ASK1 primary 6 and ULK1 primary -11.
`CC(C)n1c(Nc2ccccc2)nc2c(NC3CCN(Cc4ccccc4)CC3)ncnc21` gave ASK1 primary -12 and ULK1 primary -7.
Screening CNC(=O)c1ccccc1Nc1cc(Nc2ccc(N3CCOCC3)cc2)ncc1C(N)=O returned ASK1 primary -12 and ULK1 primary 85*.
Screening N[C@H]1CC[C@@H](C(=O)Nc2cccc3cnccc23)C1 returned ASK1 primary -9 and ULK1 primary -1.
`CCCCNC(=O)c1ccc(Cl)cc1O` gave ULK1 primary 43*!.
Cn1cc(-c2cccc3nc(Nc4ccc(-n5cnc(N6CCOCC6)n5)cc4)ncc23)cn1 was read as ASK1 primary 9 and ULK1 primary 15.
